Structures are written as SMILES. Values joined by “and” are separate entries in the source; they are usually repeats but may differ in a detail not shown here. Identical values can stand only once. Values without a mark were called inactive.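 Rule for the calls: active = inhibition at or above 50% relative to wild type and mutant plate controls; inactive = inhibition below 50%.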

This assay in a line: loss of swimming-algae plug formation – whole organism, Chlamydomonas reinhardtii, WT vs cilia-less mutant, absorbance, 96-well, primary screen (AID 463189).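 Note: 0% = wild type cc124 cells in DMSO and 100% = ciliumless bld1 mutant cells.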 The conditions noted are these: Chlamydomonas reinhardtii gravitaxis, OD600 absorbance, 2 days; at 10 µM; hits give high values.
Regarding `N#Cc1c(-c2ccccc2)no[n+]1[O-]`, the inhibition is -3.89%.
In the case of `CC(=O)Oc1ccccc1C(=O)O`, the inhibition is -5.84%.
In the case of `COC(=O)C1=C(C)NC(C)=C(C(=O)OCCN(C)Cc2ccccc2)C1c1cccc([N+](=O)[O-])c1` (stereo not given), the inhibition is -0.607%.
`CNCC[C@H](Oc1ccc(C(F)(F)F)cc1)c1ccccc1`: the inhibition is -14.3%.
As for `NC(CCCP(=O)(O)O)C(=O)O` (stereo not given), the inhibition was -5.37%.
For `C#CCN1C(C)=C(C(=O)OC)C(c2cccc([N+](=O)[O-])c2)C(C(=O)OCC)=C1C` (stereo not given), the inhibition is 4.14%.
For `Nc1cc(Cl)c(NC2=NCCN2)c(Cl)c1`, the inhibition is -3.5%.
For `CCC(C)N(C)C(=O)c1cc2ccccc2c(-c2ccccc2Cl)n1` (stereo not given), the inhibition is 2.31%.
Regarding `Nc1ncnc2c1c(-c1ccc(Oc3ccccc3)cc1)cn2C1CCCC1`, the inhibition is 35.3%.
For `COc1cc2c(CCNC(C)=O)c[nH]c2cc1O`, the inhibition is -0.037%.
Regarding `CC(C)NNC(=O)c1ccncc1`, the inhibition was 2.86%.
Regarding `O=c1c(-c2ccc(O)cc2)coc2cc(O)cc(O)c12`, the inhibition is -5.08%.
`CC(N)=NCCCC[C@@H](N)C(=O)O`: the inhibition was 7.31%.
Take `C[C@@H]1C(=O)NC2=Nc3cccc(Cl)c3CN21`: the inhibition is 1.72%.
As for `c1cnc(N2CCN(Cc3ccc4c(c3)OCO4)CC2)nc1`, the inhibition is 0.952%.
Take `NC(N)=NCCCCN=C(N)N`: the inhibition is -4.67%.
As for `CN(C)CCCCSC(=N)N`, the inhibition is 0.024%.
For the compound `C1CCC(N=C(NC23CC4CC(CC(C4)C2)C3)N2CCOCC2)CC1`, the inhibition is 2.95%.
With `C/C=C1\C(=O)CC2C3CCC4=CC(=O)CC[C@]4(C)C3CC[C@]12C` (stereo not given in full) the figure was 0.131%; with `O=C(O)[C@H]1NCCC[C@H]1C(=O)O`, -0.478%; with `NC1(C(=O)O)CCCCC1`, -2.27%.
Consider `O=C(NCCNCC(O)COc1ccc(O)cc1)N1CCOCC1` (stereo not given), for which the inhibition was 10.1%.
With `FC(F)(F)c1ccccc1-n1ccnc1`, the inhibition was 2.41%.
With `O=C1NC(O)=NC1(c1ccccc1)c1ccccc1`, the inhibition is -1.32%.
As to `CC(=O)C(C)=O`, the inhibition is 6.21%.
`CC(C)NC[C@H](O)COc1cccc2[nH]ccc12`: the inhibition was -3.11% and 2.85%.
As to `CCCn1c(=O)c2[nH]c(-c3ccc(OCC(=O)NCCN)cc3)nc2n(CCC)c1=O`, the inhibition was 3.94%.
As to `O=C1CCC(c2ccc(-n3ccnc3)cc2)=NN1`, the inhibition is -5.18%.
As for `NCC1OC(O[C@@H]2[C@H](O)C(OC3C(O)C(N)CC(N)C3OC3OC(CO)C(O)C(O)C3N)O[C@@H]2CO)C(N)C(O)C1O` (stereo not given in full), the inhibition was 4.9%.
The result for `NC/C=C/C(=O)O` reads 9.04%; that for `CC(=O)CCCCn1c(=O)c2c(ncn2C)n(C)c1=O`, -0.901%.
For the compound `COc1ccc2[nH]c(I)c(CCNC(C)=O)c2c1`, the inhibition is -0.69%.
For the compound `CC(C)c1ccc2c(c1)c(SC(C)(C)C)c(CC(C)(C)C(=O)O)n2Cc1ccc(Cl)cc1`, the inhibition was 9.82%.
The result for `CCOC(=O)C12CC1/C(=N/O)c1ccccc1O2` (stereo not given) reads 6.31%; that for `N=C(N)c1ccc(N)cc1`, 28.5%.
In the case of `NC(N)=NCc1cccc(I)c1`, the inhibition was 4.17%.
As for `COc1cc2c(CCNC(C)=O)c[nH]c2cc1Cl`, the inhibition was 4.11%.
For `O=C(Nc1ccccc1)c1cc([N+](=O)[O-])ccc1Cl`, the inhibition is 2.4%.
`C[C@@]1(C2CCCC2)Cc2cc(OCC(=O)O)c(Cl)c(Cl)c2C1=O`: the inhibition is 5.71%.
With `Cn1c(=O)[nH]c2ncn(C)c2c1=O`, the inhibition is -7.51%.

By inhibition is commonly meant the relative decrease from the control value, in per cent.

These data come from PubChem BioAssay.
